# From publication PMC7862700, “An all-to-all approach to the identification of sequence-specific readers for epigenetic DNA modifications on cytosine”
# Experiments:
# Assay in all cases: DAPPL (digital affinity profiling via proximity ligation, sequencing); 10 mM Tris-HCl pH 7.5, 50 mM NaCl, 1 mM DTT, 4% glycerol, room temperature, 30 min; GST-TFs on glutathione beads, 16-mer random dsDNA library, 0.1% formaldehyde crosslink after washing; high values mean tight binding
# FEV = biological target: T1, FEV (Homo sapiens, UniProt Q99581 1-238); settings: protein: recombinant; tags: N-terminal GST; dsDNA, one strand shown
# T1 sequence: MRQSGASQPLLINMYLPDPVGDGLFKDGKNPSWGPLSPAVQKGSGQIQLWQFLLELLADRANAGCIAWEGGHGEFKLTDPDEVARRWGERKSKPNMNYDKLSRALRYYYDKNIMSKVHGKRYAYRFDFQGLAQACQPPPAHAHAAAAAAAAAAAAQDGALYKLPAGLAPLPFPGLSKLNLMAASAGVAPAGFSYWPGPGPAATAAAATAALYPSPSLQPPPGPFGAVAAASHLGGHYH
# Outline: (§1)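 Sequencing on an Illumina NextSeq500 followed washing, crosslinking with 0.1% formaldehyde, proximity ligation (BsaI/T4 ligase, 1 h, 37 °C) and PCR amplification of pools that had been incubated for 30 min at room temperature with 200 nmole of a random double-stranded 16-mer DNA library in Tris/NaCl/DTT/glycerol buffer. Each pool held DNA-barcoded human transcription factors, expressed in yeast as GST fusions and captured on glutathione beads, plus a tag-only sample. Binding signal is a hexamer's read frequency for a factor divided by its frequency in the tag-only sample.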
# ETV5 = ETV5 (Homo sapiens, UniProt P41161 1-510); settings: protein: recombinant; tags: N-terminal GST; dsDNA, one strand shown
# Outline: as §1
# HSF1 = HSF1 (Homo sapiens, UniProt Q00613 1-529); settings: protein: recombinant; tags: N-terminal GST; chain copies: 3; dsDNA, one strand shown
# Outline: as §1
# SPIC = biological target: T2, SPIC (Homo sapiens, UniProt Q8N5J4 1-248); settings: protein: recombinant; tags: N-terminal GST; dsDNA, one strand shown
# T2 sequence: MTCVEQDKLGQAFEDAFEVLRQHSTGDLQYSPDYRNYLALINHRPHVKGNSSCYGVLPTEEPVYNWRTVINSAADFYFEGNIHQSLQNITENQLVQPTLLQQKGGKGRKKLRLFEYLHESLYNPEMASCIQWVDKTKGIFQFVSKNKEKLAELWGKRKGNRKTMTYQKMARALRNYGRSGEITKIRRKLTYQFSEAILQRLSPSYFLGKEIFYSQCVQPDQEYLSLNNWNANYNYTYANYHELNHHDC
# Outline: as §1
# ELF4 = ELF4 (Homo sapiens, UniProt Q99607 1-663); settings: protein: recombinant; tags: N-terminal GST; dsDNA, one strand shown
# Outline: as §1
# ELK4 = biological target: T3, ELK4 (Homo sapiens, UniProt P28324-2 1-405); settings: protein: recombinant; tags: N-terminal GST; dsDNA, one strand shown
# T3 sequence: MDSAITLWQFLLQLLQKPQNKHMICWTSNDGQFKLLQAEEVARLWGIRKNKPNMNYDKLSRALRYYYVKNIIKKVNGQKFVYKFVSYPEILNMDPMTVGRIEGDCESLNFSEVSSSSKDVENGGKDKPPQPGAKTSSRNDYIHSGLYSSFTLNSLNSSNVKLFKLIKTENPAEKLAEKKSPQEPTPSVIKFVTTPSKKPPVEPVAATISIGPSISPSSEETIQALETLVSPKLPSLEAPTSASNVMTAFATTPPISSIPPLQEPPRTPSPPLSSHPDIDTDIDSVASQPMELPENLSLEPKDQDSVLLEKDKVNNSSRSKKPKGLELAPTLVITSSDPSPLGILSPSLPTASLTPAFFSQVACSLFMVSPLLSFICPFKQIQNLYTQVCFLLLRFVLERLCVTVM
# Outline: as §1
# ETV2 = biological target: T4, ETV2 (Homo sapiens, UniProt O00321 1-342); settings: protein: recombinant; tags: N-terminal GST; dsDNA, one strand shown
# T4 sequence: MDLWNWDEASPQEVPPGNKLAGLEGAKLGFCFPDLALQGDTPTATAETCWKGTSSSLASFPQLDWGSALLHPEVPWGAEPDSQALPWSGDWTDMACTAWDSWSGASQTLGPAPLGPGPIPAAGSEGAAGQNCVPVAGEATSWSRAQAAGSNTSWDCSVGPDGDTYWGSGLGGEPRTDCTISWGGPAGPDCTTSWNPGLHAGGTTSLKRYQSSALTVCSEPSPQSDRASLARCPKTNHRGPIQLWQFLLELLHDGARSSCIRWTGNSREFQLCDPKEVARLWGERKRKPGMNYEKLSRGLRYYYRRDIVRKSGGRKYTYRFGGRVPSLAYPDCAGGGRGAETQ
# Outline: as §1
# ELF3 = biological target: T5, ELF3 (Homo sapiens, UniProt P78545 1-371); settings: protein: recombinant; tags: N-terminal GST; dsDNA, one strand shown
# T5 sequence: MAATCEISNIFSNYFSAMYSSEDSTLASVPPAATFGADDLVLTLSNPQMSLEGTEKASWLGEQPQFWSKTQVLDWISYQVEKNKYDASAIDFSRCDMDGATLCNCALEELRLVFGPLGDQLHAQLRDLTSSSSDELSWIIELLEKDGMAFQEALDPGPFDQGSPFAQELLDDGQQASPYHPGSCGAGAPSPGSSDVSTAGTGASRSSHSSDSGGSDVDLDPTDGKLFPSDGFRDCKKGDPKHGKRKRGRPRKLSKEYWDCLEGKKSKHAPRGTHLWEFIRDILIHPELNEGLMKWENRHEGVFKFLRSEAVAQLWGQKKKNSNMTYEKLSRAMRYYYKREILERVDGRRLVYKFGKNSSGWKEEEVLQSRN
# Outline: as §1
# CRX = CRX (Homo sapiens, UniProt O43186 1-299); settings: protein: recombinant; tags: N-terminal GST; dsDNA, one strand shown
# Outline: as §1
# ETV1 = ETV1 (Homo sapiens, UniProt P50549 1-477); settings: protein: recombinant; tags: N-terminal GST; dsDNA, one strand shown
# Outline: as §1
# ERF = biological target: T6, ERF (Homo sapiens, UniProt P50548 1-548); settings: protein: recombinant; tags: N-terminal GST; dsDNA, one strand shown
# T6 sequence: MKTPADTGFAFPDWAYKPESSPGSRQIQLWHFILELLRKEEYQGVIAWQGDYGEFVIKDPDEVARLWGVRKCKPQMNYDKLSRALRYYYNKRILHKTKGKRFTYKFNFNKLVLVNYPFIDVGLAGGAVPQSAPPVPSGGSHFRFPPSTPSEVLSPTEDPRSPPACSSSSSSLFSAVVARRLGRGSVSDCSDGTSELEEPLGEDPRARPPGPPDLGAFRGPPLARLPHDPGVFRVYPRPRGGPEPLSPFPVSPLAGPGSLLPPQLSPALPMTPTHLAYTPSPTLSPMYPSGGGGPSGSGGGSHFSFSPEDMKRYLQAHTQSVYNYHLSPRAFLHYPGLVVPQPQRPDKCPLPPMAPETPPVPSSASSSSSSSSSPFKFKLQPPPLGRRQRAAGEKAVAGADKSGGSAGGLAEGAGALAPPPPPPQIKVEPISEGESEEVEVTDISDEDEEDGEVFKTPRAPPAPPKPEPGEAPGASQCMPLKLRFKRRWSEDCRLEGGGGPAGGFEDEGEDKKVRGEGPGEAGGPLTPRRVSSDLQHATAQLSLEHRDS
# Outline: as §1
# ETV3L = biological target: T7, ETV3L (Homo sapiens, UniProt Q6ZN32 1-361); settings: protein: recombinant; tags: N-terminal GST; dsDNA, one strand shown
# T7 sequence: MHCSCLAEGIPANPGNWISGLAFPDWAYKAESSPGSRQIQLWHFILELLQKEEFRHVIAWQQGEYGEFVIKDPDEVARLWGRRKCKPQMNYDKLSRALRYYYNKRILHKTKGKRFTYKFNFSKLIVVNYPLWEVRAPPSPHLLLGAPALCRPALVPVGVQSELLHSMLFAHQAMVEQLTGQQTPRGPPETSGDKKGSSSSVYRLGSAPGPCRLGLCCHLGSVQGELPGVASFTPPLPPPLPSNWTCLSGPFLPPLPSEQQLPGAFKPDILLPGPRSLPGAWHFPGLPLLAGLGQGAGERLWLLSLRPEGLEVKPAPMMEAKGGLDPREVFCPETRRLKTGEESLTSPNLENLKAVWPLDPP
# Outline: as §1
# ETS2 = biological target: T8, ETS2 (Homo sapiens, UniProt P15036 1-469); settings: protein: recombinant; tags: N-terminal GST; dsDNA, one strand shown
# T8 sequence: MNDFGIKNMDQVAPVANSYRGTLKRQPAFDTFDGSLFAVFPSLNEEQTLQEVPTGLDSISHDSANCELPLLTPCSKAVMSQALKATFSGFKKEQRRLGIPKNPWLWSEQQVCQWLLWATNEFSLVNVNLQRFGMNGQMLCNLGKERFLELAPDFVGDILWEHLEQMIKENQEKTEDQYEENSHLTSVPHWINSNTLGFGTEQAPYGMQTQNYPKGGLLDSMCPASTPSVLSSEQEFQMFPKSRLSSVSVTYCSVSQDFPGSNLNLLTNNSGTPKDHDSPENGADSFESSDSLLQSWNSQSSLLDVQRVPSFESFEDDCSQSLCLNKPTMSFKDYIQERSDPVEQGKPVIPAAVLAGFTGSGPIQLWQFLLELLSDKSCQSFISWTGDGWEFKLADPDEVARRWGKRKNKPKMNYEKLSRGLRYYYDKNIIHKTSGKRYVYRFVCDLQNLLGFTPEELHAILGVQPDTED
# Outline: as §1
# SPDEF = biological target: T9, SPDEF (Homo sapiens, UniProt O95238 1-335); settings: protein: recombinant; tags: N-terminal GST; dsDNA, one strand shown
# T9 sequence: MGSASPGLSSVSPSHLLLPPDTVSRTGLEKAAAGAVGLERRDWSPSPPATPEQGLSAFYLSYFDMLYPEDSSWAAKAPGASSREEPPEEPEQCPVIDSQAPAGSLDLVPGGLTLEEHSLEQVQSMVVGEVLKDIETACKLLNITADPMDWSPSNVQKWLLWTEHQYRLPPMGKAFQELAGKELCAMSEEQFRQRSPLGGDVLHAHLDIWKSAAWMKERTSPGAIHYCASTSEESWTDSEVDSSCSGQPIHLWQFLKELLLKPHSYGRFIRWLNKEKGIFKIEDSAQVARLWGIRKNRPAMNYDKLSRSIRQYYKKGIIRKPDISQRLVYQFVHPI
# Outline: as §1
# ETV7 = biological target: T10, ETV7 (Homo sapiens, UniProt Q9Y603 1-341); settings: protein: recombinant; tags: N-terminal GST; dsDNA, one strand shown
# T10 sequence: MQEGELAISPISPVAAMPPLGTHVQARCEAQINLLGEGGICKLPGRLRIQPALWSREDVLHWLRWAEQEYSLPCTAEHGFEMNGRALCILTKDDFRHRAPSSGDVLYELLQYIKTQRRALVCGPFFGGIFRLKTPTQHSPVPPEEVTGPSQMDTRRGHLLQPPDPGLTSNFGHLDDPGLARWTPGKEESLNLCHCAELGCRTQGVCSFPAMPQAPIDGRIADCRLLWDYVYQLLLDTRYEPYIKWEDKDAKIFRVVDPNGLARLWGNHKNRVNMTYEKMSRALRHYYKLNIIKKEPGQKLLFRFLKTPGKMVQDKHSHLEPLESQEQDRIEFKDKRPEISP
# Outline: as §1
# ELF5 = biological target: T11, ELF5 (Homo sapiens, UniProt Q9UKW6-2 1-255); settings: protein: recombinant; tags: N-terminal GST; dsDNA, one strand shown
# T11 sequence: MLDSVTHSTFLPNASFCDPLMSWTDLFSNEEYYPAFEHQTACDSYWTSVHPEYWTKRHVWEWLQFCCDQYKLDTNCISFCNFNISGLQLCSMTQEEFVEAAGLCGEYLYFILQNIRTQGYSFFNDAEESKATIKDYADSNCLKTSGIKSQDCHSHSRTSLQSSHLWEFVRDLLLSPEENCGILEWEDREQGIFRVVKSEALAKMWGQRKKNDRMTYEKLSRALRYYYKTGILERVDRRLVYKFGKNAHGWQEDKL
# Outline: as §1
# ETV3 = biological target: T12, ETV3 (Homo sapiens, UniProt P41162-2 1-143); settings: protein: recombinant; tags: N-terminal GST; dsDNA, one strand shown
# T12 sequence: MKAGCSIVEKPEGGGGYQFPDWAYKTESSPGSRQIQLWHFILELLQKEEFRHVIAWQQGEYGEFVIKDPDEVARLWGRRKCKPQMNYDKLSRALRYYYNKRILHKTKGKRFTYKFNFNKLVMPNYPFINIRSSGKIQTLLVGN
# Outline: as §1
# ETV6 = ETV6 (Homo sapiens, UniProt P41212 1-452); settings: protein: recombinant; tags: N-terminal GST; dsDNA, one strand shown
# Outline: as §1
# Chain of HSF1 (Q00613 whole entry): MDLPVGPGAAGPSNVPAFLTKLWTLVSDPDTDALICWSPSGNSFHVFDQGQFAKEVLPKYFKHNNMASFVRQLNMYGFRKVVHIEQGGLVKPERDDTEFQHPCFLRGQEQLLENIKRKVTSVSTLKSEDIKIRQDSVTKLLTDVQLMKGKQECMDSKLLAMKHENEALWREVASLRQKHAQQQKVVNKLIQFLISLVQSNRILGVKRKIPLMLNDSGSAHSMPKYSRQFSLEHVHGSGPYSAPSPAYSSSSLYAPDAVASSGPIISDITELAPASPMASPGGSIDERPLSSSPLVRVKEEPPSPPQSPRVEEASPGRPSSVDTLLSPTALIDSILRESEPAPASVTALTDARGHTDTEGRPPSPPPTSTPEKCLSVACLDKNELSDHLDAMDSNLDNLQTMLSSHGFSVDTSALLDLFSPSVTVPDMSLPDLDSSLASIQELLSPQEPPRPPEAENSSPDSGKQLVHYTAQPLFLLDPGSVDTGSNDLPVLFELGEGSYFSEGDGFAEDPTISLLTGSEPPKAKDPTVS
# Chain of ELF4 (Q99607 whole entry): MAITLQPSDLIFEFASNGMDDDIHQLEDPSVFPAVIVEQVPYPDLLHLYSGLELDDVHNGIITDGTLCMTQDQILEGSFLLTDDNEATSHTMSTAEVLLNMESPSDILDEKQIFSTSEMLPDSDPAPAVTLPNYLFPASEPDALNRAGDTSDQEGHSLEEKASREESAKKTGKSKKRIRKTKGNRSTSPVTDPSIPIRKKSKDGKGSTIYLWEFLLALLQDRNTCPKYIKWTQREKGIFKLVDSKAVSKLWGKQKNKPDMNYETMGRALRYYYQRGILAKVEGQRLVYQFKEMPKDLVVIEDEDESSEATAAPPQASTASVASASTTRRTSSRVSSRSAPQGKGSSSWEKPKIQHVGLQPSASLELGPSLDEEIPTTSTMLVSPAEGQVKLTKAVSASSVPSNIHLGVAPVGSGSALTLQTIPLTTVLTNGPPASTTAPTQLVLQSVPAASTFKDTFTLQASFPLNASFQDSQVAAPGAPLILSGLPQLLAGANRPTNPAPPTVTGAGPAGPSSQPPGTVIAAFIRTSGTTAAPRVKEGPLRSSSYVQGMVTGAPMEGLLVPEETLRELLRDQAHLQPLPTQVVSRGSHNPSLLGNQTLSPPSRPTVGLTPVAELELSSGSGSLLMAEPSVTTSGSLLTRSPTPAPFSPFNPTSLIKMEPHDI
# Chain of CRX (O43186 whole entry): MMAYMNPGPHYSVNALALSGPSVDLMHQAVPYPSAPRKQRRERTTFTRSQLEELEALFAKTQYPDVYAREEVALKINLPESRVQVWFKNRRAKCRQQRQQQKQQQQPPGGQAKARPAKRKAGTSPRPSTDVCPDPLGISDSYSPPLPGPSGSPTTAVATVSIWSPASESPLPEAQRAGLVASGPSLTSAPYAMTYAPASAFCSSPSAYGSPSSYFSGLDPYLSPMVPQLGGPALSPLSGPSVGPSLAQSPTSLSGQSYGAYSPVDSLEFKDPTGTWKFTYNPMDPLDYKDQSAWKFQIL
# Chain of ETV1 (P50549 whole entry): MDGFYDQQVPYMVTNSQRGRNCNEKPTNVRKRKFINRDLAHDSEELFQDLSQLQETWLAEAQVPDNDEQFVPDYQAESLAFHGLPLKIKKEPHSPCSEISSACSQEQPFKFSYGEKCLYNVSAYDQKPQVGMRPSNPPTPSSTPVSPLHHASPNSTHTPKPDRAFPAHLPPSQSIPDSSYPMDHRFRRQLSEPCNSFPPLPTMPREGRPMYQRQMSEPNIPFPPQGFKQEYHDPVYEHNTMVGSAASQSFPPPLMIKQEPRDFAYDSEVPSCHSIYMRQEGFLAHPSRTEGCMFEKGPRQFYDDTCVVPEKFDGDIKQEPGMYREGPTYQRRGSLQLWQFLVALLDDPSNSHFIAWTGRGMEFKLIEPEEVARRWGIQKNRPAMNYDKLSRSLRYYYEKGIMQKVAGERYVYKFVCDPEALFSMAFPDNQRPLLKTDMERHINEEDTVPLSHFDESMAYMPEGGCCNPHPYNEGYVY
# Chain of ETV6 (P41212 whole entry): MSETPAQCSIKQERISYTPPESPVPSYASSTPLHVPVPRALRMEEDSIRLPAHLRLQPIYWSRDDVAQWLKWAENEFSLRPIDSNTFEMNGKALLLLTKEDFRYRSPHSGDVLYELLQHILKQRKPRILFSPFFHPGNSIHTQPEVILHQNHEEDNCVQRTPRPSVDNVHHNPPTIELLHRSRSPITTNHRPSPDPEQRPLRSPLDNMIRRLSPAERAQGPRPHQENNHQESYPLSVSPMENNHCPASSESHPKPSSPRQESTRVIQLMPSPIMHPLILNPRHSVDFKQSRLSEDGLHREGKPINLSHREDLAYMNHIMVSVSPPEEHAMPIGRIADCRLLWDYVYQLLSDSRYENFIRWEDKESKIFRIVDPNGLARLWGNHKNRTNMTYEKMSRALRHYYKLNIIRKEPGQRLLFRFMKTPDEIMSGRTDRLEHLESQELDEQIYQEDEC
# Chain of ETV5 (P41161 whole entry): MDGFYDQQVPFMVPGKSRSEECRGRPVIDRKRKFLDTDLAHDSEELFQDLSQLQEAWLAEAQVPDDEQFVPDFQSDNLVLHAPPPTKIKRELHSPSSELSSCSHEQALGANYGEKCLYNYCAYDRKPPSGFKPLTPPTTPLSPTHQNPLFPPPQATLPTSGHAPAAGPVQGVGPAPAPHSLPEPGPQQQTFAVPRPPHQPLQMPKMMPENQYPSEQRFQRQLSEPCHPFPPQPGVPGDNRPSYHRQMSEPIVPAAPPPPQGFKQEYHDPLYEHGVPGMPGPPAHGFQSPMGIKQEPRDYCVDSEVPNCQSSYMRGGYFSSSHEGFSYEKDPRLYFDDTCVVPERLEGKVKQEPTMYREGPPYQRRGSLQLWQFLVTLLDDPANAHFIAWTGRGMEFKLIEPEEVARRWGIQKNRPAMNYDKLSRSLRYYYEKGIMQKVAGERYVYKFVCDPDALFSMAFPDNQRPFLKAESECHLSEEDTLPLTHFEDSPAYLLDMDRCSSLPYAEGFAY
sequence,measurement,setting,value
ACTATG,binding signal,FEV,"1.21 fold enrichment (6-mer frequency, TF over GST control)"
same,binding signal,ETV5,"1.19 fold enrichment (6-mer frequency, TF over GST control)"
same,binding signal,HSF1,"1.09 fold enrichment (6-mer frequency, TF over GST control)"
same,binding signal,SPIC,"1.37 fold enrichment (6-mer frequency, TF over GST control)"
same,binding signal,ELF4,"1.26 fold enrichment (6-mer frequency, TF over GST control)"
same,binding signal,ELK4,"1.08 fold enrichment (6-mer frequency, TF over GST control)"
same,binding signal,ETV2,"1.24 fold enrichment (6-mer frequency, TF over GST control)"
same,binding signal,ELF3,"1.09 fold enrichment (6-mer frequency, TF over GST control)"
same,binding signal,CRX,"1.02 fold enrichment (6-mer frequency, TF over GST control)"
same,binding signal,ETV1,"1.24 fold enrichment (6-mer frequency, TF over GST control)"
same,binding signal,ERF,"1.15 fold enrichment (6-mer frequency, TF over GST control)"
same,binding signal,ETV3L,"1.2 fold enrichment (6-mer frequency, TF over GST control)"
same,binding signal,ETS2,"1.3 fold enrichment (6-mer frequency, TF over GST control)"
same,binding signal,SPDEF,"1.28 fold enrichment (6-mer frequency, TF over GST control)"
same,binding signal,ETV7,"1.18 fold enrichment (6-mer frequency, TF over GST control)"
same,binding signal,ELF5,"1.16 fold enrichment (6-mer frequency, TF over GST control)"
same,binding signal,ETV3,"1.25 fold enrichment (6-mer frequency, TF over GST control)"
same,binding signal,ETV6,"1.19 fold enrichment (6-mer frequency, TF over GST control)"
